Data reported in PubChem BioAssay (Tox21).
Inconclusive results are not listed. Activity calls are given as the source filed them. Unless noted, calls follow the shape of the dose curve; as a rule, active = well fitted curve in the direction sought with a large enough effect in the repeat runs; inconclusive = weak or mixed curves; inactive = no such curve, though single readings can be large; an effect the other way counts as inactive or inconclusive.

Columns and labels:
[1] = qHTS assay to identify small molecule agonists of the estrogen receptor alpha (ER-alpha) signaling pathway in the presence of an antagonist - cell viability counter screen (AID 1259386); also: nearly all actives have a fitted effect of over 30% in size; also: potency is read from the fitted curve at half-maximal effect
Summary of the method: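 Compounds tested at 15 concentrations for 22 h at 37C alongside 10.0nM (final) ICI-182,780 antagonist, in VM7Luc4E2 cells grown in phenol red-free, charcoal-stripped medium. Viability read by CellTiter-Fluor fluorescence after 1 h reagent incubation.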

[2] = qHTS assay to identify small molecule antagonists of the TGF-beta/Smad signaling pathway - cell viability counter screen (AID 1346824); also: nearly all actives have a fitted effect of over 50% in size
Summary of the method: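 SBE-bla HEK 293T cells, incubated overnight, then compound plus 0.25 ng/mL TGF-beta1 (stock added) for 5 hr at 37 C. Viability was read in the same wells by CellTiter-Glo luminescence after 30 min at room temperature.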

[3] = qHTS assay to identify small molecule agonists of the TGF-beta/Smad signaling pathway - cell viability counter screen (AID 1346829); also: top concentration of the series differs between compounds; nearly all actives have a fitted effect of over 45% in size
Summary of the method: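 SBE-bla HEK 293T cells plated overnight, compound exposure 5 hr at 37 C. Viability read in the same wells by CellTiter-Glo luminescence after 30 min at room temperature, following the beta-lactamase read.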

[4] = qHTS assay to identify small molecule agonists of the TGF-beta/Smad signaling pathway (AID 1346859; active = well fitted activation curve with a large enough effect in the signal ratio in the repeat runs, not every such curve was filed as active; the % refers to the signal ratio; also: series mostly up to about 77 µM)
Summary of the method: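 Reporter line: HEK 293T with stably integrated SBE-controlled beta-lactamase. Compound exposure lasts 5 hr at 37 C and 5% CO2; substrate loading follows for 2 hr at room temperature, with emission read at 460 and 530 nm.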

[5] = biological target: Thyrotropin-releasing hormone receptor (Homo sapiens) (UniProt P34981); test: qHTS assay to identify small molecule antagonists of the thyrotropin-releasing hormone receptor (TRHR) signaling pathway (AID 1346877; active = well fitted inhibition curve with a large enough effect in the repeat runs, not every such curve was filed as active; also: series mostly up to about 51 µM)
Summary of the method: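 Antagonist mode: after a 5 min room-temperature compound exposure, cells were stimulated with 1 nM (final) TRH. Dye-loaded TRHR-HEK293 cells were used, and calcium-dependent fluorescence was followed for 3 min, with 15-point titrations run in triplicate.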

[6] = biological target: Thyrotropin-releasing hormone receptor (Homo sapiens) (UniProt P34981); test: qHTS assay to identify small molecule agonists of the thyrotropin-releasing hormone receptor (TRHR) signaling pathway (AID 1346891; calls by dose curve;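 also: HEK293 cells expressing TRHR with calcium dye readout; series mostly up to about 58 µM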)
Summary of the method: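 Cells: TRHR-Hek293, seeded and incubated 18 h. Dye loading: 2 h at 37 °C. Compound added from DMSO stock by pin tool. Read-out: kinetic calcium fluorescence over 3 min.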

[7] = biological target: Progesterone receptor (Homo sapiens) (UniProt P06401); test: qHTS assay to identify small molecule antagonists of the progesterone receptor (PR) signaling pathway (AID 1346795; active = well fitted inhibition curve with a large enough effect in the signal ratio in the repeat runs, not every such curve was filed as active; the % refers to the signal ratio; also: potency is read from the fitted curve at half-maximal effect)
Summary of the method: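 Antagonist mode: compounds tested against 1 nM (final) promegestone stimulation in HEK293T cells expressing PR-UAS-bla reporter, 16 hr at 37C, 5% CO2; beta-lactamase activity detected via B/G FRET substrate after 2 hr at room temperature.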

[8] = qHTS assay to identify small molecule antagonists of the progesterone receptor (PR) signaling pathway - cell viability counter screen (AID 1346798); also: series mostly up to about 92 µM; nearly all actives have a fitted effect of over 50% in size
Summary of the method: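 Counter screen for cytotoxicity: viability of PR-UAS-bla HEK293T cells was measured with CellTiter-Glo luminescence following 16 hr compound exposure in the presence of R5020.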

[9] = qHTS assay to identify small molecule agonists of the progesterone receptor (PR) signaling pathway - cell viability counter screen (AID 1346799; calls by dose curve; also: nearly all actives have a fitted effect of over 45% in size; also: potency is read from the fitted curve at half-maximal effect)
Summary of the method: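 Cells (PR-UAS-bla HEK293T) are plated at 3,000/well in 2% charcoal-stripped FBS medium, rested 6 hr, dosed and incubated 16 hr at 37C. CellTiter-Glo is then added and luminescence measured after 30 min at room temperature.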

[10] = biological target: Progesterone receptor (Homo sapiens) (UniProt P06401); test: qHTS assay to identify small molecule agonists of the progesterone receptor (PR) signaling pathway (AID 1346784; calls by dose curve; also: nearly all actives have a fitted effect of over 30% in size)
Summary of the method: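 Cells (PR-UAS-bla HEK 293T, GripTite) were plated in assay medium containing 2% charcoal-stripped FBS and incubated 6 hr. Test compounds in DMSO were added for 16 hr at 37C. FRET substrate was then loaded for 2 hr at room temperature before fluorescence reading.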

Measured: Potency

Sequence of Progesterone receptor (Homo sapiens) (P06401 whole entry, looked up): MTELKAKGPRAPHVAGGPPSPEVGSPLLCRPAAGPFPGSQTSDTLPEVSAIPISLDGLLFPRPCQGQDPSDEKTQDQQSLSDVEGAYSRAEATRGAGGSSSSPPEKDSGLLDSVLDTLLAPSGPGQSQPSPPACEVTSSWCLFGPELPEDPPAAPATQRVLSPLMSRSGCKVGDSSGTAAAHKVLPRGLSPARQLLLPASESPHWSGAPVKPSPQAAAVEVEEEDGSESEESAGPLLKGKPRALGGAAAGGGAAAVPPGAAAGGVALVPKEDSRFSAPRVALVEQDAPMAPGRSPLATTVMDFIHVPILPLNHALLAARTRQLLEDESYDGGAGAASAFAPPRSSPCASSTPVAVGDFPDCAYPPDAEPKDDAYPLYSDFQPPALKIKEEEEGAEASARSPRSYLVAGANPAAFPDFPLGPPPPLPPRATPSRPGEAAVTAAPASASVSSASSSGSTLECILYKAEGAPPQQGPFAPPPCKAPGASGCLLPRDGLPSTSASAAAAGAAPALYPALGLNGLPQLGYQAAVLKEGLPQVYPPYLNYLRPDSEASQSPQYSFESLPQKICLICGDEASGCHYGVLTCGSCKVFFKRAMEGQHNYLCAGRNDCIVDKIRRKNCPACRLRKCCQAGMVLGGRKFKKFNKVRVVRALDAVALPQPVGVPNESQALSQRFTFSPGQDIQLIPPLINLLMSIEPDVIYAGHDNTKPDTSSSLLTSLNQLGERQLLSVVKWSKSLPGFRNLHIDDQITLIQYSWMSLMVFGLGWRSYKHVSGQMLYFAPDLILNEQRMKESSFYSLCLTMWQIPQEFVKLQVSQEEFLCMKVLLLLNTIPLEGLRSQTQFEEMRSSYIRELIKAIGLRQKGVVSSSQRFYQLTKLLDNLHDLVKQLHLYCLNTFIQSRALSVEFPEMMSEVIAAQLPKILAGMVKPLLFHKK
Sequence of Thyrotropin-releasing hormone receptor (Homo sapiens) (P34981 whole entry, looked up): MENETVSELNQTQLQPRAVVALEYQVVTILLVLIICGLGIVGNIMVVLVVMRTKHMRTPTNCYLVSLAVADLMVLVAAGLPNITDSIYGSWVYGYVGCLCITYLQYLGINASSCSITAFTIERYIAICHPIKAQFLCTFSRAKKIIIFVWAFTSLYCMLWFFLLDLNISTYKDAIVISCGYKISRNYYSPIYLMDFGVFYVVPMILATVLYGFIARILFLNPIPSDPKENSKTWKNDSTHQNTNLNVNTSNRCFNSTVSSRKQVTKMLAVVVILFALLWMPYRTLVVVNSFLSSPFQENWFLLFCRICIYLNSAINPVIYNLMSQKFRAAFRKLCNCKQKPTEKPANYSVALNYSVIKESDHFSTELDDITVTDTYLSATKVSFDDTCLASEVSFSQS

COc1ccc(/C=C/C(=O)c2ccc(OC)cc2OC)cc1
inactive: [1] | [2] | [3] | [4] | [5] | [6]

COc1ccc(N)c([N+](=O)[O-])c1
not listed: [1] | [10]
inactive: all other assays above

CC(CCc1ccc(O)cc1)NCCc1ccc(O)c(O)c1 (stereo not drawn)
not listed: [1] | [10]
inactive: all other assays above

O=C(NS(=O)(=O)/C=C/c1ccccc1)c1ccc(F)cc1Cl
not listed: [7] | [9] | [10]
inactive: all other assays above

CCCCOC(=O)CCCCC(=O)OCCCC
not listed: [8] | [10]
inactive: all other assays above

CC1=C2[C@@H]([C@H](C)CC[C@H]2/C=C(\C)C(=O)O)[C@H](O)C1
inactive: [1] | [8] | [9] | [2] | [3] | [4]

c1ccc(CCCc2ccncc2)cc1
inactive: [1] | [2] | [3] | [4] | [5] | [6]

O=C(c1ccccc1)C1CCC1
not listed: [7] | [9] | [10]
inactive: all other assays above

O=C1NC(=O)c2cccc3cccc1c23
not listed: [7] | [10]
inactive: all other assays above

CC(C)C1CCC(C(=O)N[C@H](Cc2ccccc2)C(=O)O)CC1 (stereo partly drawn)
inactive: [1] | [7] | [9] | [2] | [3] | [4]

CCCCCCCCCCCCCCCCCC(=O)OCC(CC)CCCC (stereo not drawn)
inactive: [1] | [7] | [9] | [2] | [3] | [4]

Nc1nc(-c2ccc([N+](=O)[O-])cc2)cs1
not listed: [7] | [10]
inactive: all other assays above

CCN(CC)C(=O)/C(C#N)=C/c1cc(O)c(O)c([N+](=O)[O-])c1
inactive: [7] | [2] | [3] | [5] | [6]
active: [1] 26.6 µM

CC(=O)OCC1=C(C(=O)O)N2C(=O)[C@@H](NC(=O)CSc3ccncc3)[C@H]2SC1
not listed: [3] | [7] | [10]
inactive: all other assays above

CC[C@H]1OC(=O)[C@H](C)[C@@H](O[C@H]2C[C@@](C)(OC)[C@@H](O)[C@H](C)O2)[C@H](C)[C@@H](O[C@@H]2O[C@H](C)C[C@H](N(C)C)[C@H]2O)[C@](C)(O)C[C@@H](C)CN(C)[C@H](C)[C@@H](O)[C@]1(C)O
not listed: [1] | [9]
inactive: all other assays above

O=C(c1ccccc1)c1ccc(O)cc1
active: [7] 43.8 µM
not listed: [8] | [9] | [10]
inactive: all other assays above

C1CCCCC1
not listed: [7] | [10]
inactive: all other assays above

CC(C)OC(=O)c1ccccc1C(=O)OC(C)C
active: [9] 43.3 µM
not listed: [7] | [8] | [10]
inactive: all other assays above

Cc1ccc(Cl)cc1N
inactive: [1] | [8] | [9] | [2] | [3] | [4]

CC(CN(CCN(CC(C)OCCO)CC(C)OCCO)CC(C)OCCO)OCCO (stereo not drawn)
not listed: [1]
inactive: all other assays above

COc1cc(NC(C)CCCN)c2ncccc2c1 (stereo not drawn)
not listed: [1]
inactive: all other assays above

CCC(CO)(CO)CO
not listed: [8] | [10]
inactive: all other assays above

CCOC(=O)c1ccc(NC(=O)CN2CCCCC2)cc1
inactive: [1] | [2] | [3] | [4]
